# PMC4336329 (PLoS ONE, 2015)
# About 14,000 (4.5%) of roughly 310,000 compounds showed an effect of 50% or more. Effects have a minus sign here. The sample holds strong results, similar compounds and a random draw of the others, so the mix is not that of the screen.
# Target: human ether-à-go-go-related gene (hERG) potassium channel (human, UniProt Q12809)
# Assay: primary screen, population patch clamp on CHO cells stably expressing hERG; higher = less effect of the substance
# 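Further: peak tail current of the secondary pulse compared with the same well before compound.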
# human ether-à-go-go-related gene (hERG) potassium channel, sequence (Q12809 whole entry, looked up): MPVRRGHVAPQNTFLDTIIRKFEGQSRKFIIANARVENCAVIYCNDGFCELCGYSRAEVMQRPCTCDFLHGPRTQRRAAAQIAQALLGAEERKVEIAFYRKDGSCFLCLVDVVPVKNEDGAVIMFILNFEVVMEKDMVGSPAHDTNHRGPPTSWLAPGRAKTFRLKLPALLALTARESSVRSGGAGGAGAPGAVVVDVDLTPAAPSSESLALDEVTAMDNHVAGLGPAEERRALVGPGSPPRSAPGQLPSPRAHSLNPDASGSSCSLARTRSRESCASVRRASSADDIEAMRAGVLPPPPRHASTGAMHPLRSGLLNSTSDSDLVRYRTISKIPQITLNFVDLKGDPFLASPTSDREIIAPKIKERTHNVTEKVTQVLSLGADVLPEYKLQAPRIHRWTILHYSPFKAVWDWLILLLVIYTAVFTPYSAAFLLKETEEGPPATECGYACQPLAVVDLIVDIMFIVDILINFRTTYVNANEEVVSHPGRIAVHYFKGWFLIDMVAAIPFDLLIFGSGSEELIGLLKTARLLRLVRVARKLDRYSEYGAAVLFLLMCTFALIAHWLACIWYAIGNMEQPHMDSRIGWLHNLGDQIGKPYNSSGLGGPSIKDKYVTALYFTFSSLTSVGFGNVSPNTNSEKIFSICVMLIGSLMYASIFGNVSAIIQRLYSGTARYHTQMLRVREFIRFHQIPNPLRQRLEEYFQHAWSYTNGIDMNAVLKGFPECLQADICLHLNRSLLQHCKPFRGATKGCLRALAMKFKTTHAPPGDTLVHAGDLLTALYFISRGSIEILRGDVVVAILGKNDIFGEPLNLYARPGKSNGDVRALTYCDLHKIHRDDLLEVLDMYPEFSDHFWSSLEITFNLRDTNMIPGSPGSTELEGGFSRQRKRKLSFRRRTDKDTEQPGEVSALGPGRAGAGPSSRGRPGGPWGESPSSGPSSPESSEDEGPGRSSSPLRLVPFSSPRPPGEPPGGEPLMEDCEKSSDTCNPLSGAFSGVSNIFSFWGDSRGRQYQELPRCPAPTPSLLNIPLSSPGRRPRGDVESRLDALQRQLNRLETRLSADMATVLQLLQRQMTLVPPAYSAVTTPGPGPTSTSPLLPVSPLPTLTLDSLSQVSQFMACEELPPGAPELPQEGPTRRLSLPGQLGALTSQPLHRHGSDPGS
row,SMILES,"hERG current change (%, negative = inhibition) at 10uM [%]"
1,Cc1ccc(OCC(=O)c2ccc3c(c2)CCCC3)cc1C,4.7
2,Cc1ccc(S(=O)(=O)/N=C(/Nc2ccc(F)cc2F)c2ccccc2)cc1,12.9
3,NC(=O)N/N=C/C=C/c1ccc(F)cc1,8.5
4,CC(=O)c1cccc(CN2CCCC(CCC(=O)NCc3ccc(C)o3)C2)c1 (stereo not drawn),-16.2
5,Cn1c(=O)c2c(ncn2CC(COCc2ccccc2Cl)OCc2ccccc2Cl)n(C)c1=O (stereo not drawn),-33.6
6,CCN(CC)S(=O)(=O)c1ccc(Cl)c(C(=O)Oc2cccnc2)c1,-36.8
7,COCCN(CCOC)c1nc(-c2ccccc2)nc2ccccc12,-68.2
8,CCCCN(C)C1=Nc2cccc3cccc1c23,-72
9,Cc1ccccc1Nc1nc(N)nc(CCl)n1,10.5
10,COc1cccc(CNCCc2c[nH]c3ccccc23)c1OCc1ccccc1.Cl,-47
11,CCOC(=O)Cn1cnc2sc(C(=O)OC)c(C)c2c1=O,11.1
12,C(=N\N1CCN(C2c3ccccc3-c3ccccc32)CC1)/c1cccnc1,2.63
13,CCO/C=C1/C(=O)N(CC)c2ccccc21,-8.33
14,O=C(C1=C[C@@H](c2coc3ccccc3c2=O)C[C@@H](OCCCCO)O1)N1CCOCC1,7.47
15,COc1ccc(OCC(=O)Nc2ccc3c(c2)nc(CCN2CCC(C)CC2)n3C)cc1,-75.4
16,c1cncc(-c2cn(C[C@H]3CC[C@@H]([C@@H]4CC[C@H](Cn5cc(-c6cccnc6)nn5)O4)O3)nn2)c1,-58.5
17,CC(CCc1ccccc1)NC(=O)Cc1ccccc1 (stereo not drawn),2.65
18,Cc1cccn2c(=O)c3cc(C(=O)NCc4ccco4)c(=N)n(C4CCCCC4)c3nc12,-77.4
19,O=c1cc(CSc2nnc(-c3cccnc3)n2-c2ccccc2F)nc2sccn12,-4.15
20,CC1CC(c2ccccc2)n2nc(NC(=O)c3ccco3)nc2N1 (stereo not drawn),24.6
21,CC1=CC(=O)C=C(C)C1=NOc1ccc([N+](=O)[O-])cc1,-3.45
22,CCCCNC(=O)CSc1cc(=O)n(C)c2ccccc12,4.11
23,CCCCn1nc(C(=O)NCC2COc3ccccc3O2)c2ccccc2c1=O (stereo not drawn),-49.1

row,SMILES,"hERG current change (%, negative = inhibition) at 10uM [%]"
1,O=C1CC(N2CCN(CCc3ccccn3)CC2)C(=O)N1c1ccc(Cl)cc1 (stereo not drawn),-67.4
2,CC(Oc1ccc(Cl)cc1)C(=O)N(C)CC(=O)Nc1ccc(N2CCOCC2)cc1 (stereo not drawn),5.8
3,CCOC(=O)NCc1ccc2c(c1)OCO2,19.7
4,Cc1ccc2nc(-c3ccc(N4C(=O)CC(N5CCN(CCO)CC5)C4=O)cc3)sc2c1 (stereo not drawn),-3.5
5,Cc1ccc(Cn2cc(C(=O)c3ccc(F)cc3)c(=O)c3cc4c(cc32)OCCO4)cc1,-57.1
6,CN(C)CCCNCCCNC(=O)/C(=N\O)c1ccccc1,6.64
7,O=C(CCC1CCCN(C(=O)c2ccncc2)C1)NCc1ccc(F)c(F)c1 (stereo not drawn),-1.99
8,O=C(CSc1nnc(-c2ccccc2)o1)NC1CCCCC1,-16.6
9,O=C(OCc1ccc([N+](=O)[O-])cc1)C1CC(=O)N(c2ccccc2)C1 (stereo not drawn),-69.1
10,COc1ccccc1C1C2=C(CCCC2=O)N(CC(=O)O)C2=C1C(=O)CCC2,15.9
11,CCN(C(=O)COC(=O)C1CCN(S(=O)(=O)c2ccc3c(c2)OCCO3)CC1)C1CCCCC1,-2.31
12,CCc1ccc(-c2cc(C(=O)Nn3cnnc3)c3ccccc3n2)cc1,10.7
13,COCCC1CCCCN1Cc1cn(-c2ccccc2)nc1-c1ccc2c(c1)OCO2 (stereo not drawn),-55.8
14,CCOc1ccc(N2Cc3ccccc3C2)cc1,-2.48
15,CCCCNc1ccc(C(=O)OCCN(C)C)cc1.Cl,-11.6
16,Cc1ccc(C)c(OCc2cc(C(=O)N3CCOCC3)no2)c1,-3.82
17,CCC(C)[C@H](NC(=O)N1CCCCCC1)C(=O)OC (stereo partly drawn),5.25
18,Cc1ccccc1-c1ncc(CN2CCN(C3CCCC3)C(CCO)C2)cn1 (stereo not drawn),-25.8
19,CCN(Cc1ccccc1)C1CCN(Cc2ccccc2)CC1,-14.9
20,CCN(CC)CCNCC(O)(c1ccc(Cl)cc1)c1ccc(Cl)cc1,-82.4
21,CN1CCN(C(=S)C(=O)NCc2ccccc2)CC1,-2.07
22,Fc1ccc(NC(=S)N2CCCC2)cc1,-1.37
23,Cc1cc(C)c(OCCCCN(C)C)c(Br)c1.O=C(O)C(=O)O,-41.5

row,SMILES,"hERG current change (%, negative = inhibition) at 10uM [%]"
1,CCC1(C)CC(C(N)=S)CCO1 (stereo not drawn),27.4
2,O=C(Nc1ccccc1C(=O)N1CCCC1)c1cccc(S(=O)(=O)N2CCCCCC2)c1,-39.3
3,CCC(C(=O)OCC(=O)c1c(N)n(CC(C)C)c(=O)n(C)c1=O)c1ccccc1 (stereo not drawn),-2.13
4,O=S(=O)(NC1=NCCC1)c1cccc(NS(=O)(=O)c2ccc(OC(F)(F)F)cc2)c1,1.71
5,Cc1cc(C)n2nc(C(=O)OCC(=O)Nc3ccc4c(c3)OCO4)nc2n1,-1.59
6,CC(=O)Nc1ccc(S(=O)(=O)N(C)CC(=O)OCC(=O)Nc2ccc3c(c2)OCO3)cc1,9.31
7,COc1ccc(C(=O)Nc2ncc(C)s2)cc1S(=O)(=O)N1CCOCC1,-56.2
8,CCOc1ccc2nc(N3CCCCCC3)sc2c1,-19.2
9,COc1ccc(NC(=S)NC(NC(=O)CCl)C(Cl)(Cl)Cl)c([N+](=O)[O-])c1 (stereo not drawn),17.2
10,O=C(c1ccc(COc2ccc(Cl)cc2)o1)N1CCN(Cc2ccc3c(c2)OCO3)CC1,-12.7
11,COc1ccc(N2CC(C(=O)N/N=C/c3cc([N+](=O)[O-])ccc3O)CC2=O)cc1 (stereo not drawn),-8.45
12,COc1ccc(CNC(=O)CN(Cc2cccs2)C(=O)CCC(=O)Nc2ccccn2)cc1,-41.1
13,O=C1NC(=O)C(CCc2ccncc2)(CCc2ccccn2)C(=O)N1c1ccc(Br)cc1 (stereo not drawn),-75.6
14,CCCCN(C1CCS(=O)(=O)C1)S(=O)(=O)c1cccs1 (stereo not drawn),-7.11
15,COc1ccc(N2CCN(C(=O)c3cc(C4CC4)nn3-c3ccccc3)CC2)cc1,-44.4
16,COC(=O)C1=C(C)N(Cc2ccccc2)C(=O)N[C@H]1c1cccc(C(F)(F)F)c1,-8.04
17,COc1cc(C(=O)N2CCN(CC(O)COc3ccccc3)CC2)cc(OC)c1OC (stereo not drawn),4.32
18,COc1ccc(NC(=O)CSCC(=O)N(C)CC(=O)Nc2c(C)cccc2C)cc1,-0.574
19,COc1ccc(C(=O)NC2CCC(O)CC2)cc1S(=O)(=O)NCc1ccc(Cl)cc1 (stereo not drawn),-6.07
20,COc1ccccc1NC(=S)N(Cc1ccco1)Cc1cc2cc(C)ccc2[nH]c1=O,3.67
21,CCOc1ccc(NC(=O)COc2ccc3c(c2)OCO3)cc1,1.04
22,O=C(Nc1cc([N+](=O)[O-])ccc1N1CCOCC1)c1ccco1,-25.6
23,NC(=O)CCCn1c(C(=O)c2ccc(Cl)cc2)c2ccc([N+](=O)[O-])cc2[n+]1[O-],-74.1

row,SMILES,"hERG current change (%, negative = inhibition) at 10uM [%]"
1,Cc1ccc(NS(=O)(=O)c2cccc(C(=O)NCC(c3cccs3)N3CCOCC3)c2)cc1 (stereo not drawn),-14.3
2,Nc1cc(N)nc(SCC(=O)N2CCN(C(=O)c3ccco3)CC2)n1,0.783
3,CCCc1nc2ccccc2c(=O)n1-c1ccc(C(=O)OCC)cc1,13.5
4,COc1cccc(NC(=O)c2ccc3c(c2)N(CC(=O)N2CCOCC2)C(=O)C(C)(C)O3)c1,-5.35
5,Cc1ccc(CN(C(=O)COc2ccc(C)c(C)c2)C2CCS(=O)(=O)C2)o1 (stereo not drawn),-53.6
6,CCCCCNC(=O)c1ccc2c(c1)ncn2-c1ccc(OC)cc1,-64
7,O=C(Nc1cccc(F)c1)N1CCC(n2c(=O)[nH]c3ccccc32)CC1,-19
8,CCC(CC)C(=O)c1c[nH]c(C(=O)N2CCN(c3ccccc3F)CC2)c1,25.2
9,O=[N+]([O-])c1ccc(CN2CCC(Cc3ccccc3)CC2)cc1,-55.1
10,CCCCCn1c(=O)c(C(=O)c2ccccc2)nc2ccccc21,-77.6
11,O=C(c1ccccc1[N+](=O)[O-])N1CCC(Cc2ccccc2)CC1,-19
12,O=C(NCC(=O)N1CCN(Cc2ccccc2)CC1)c1ccc(Cl)cc1,-27.9
13,Cc1ccc(CS(=O)(=O)Cc2ccc(C(=O)NCCCN3CCOCC3)o2)cc1,6.75
14,CC1=NC(Nc2nc(C)c3ccccc3n2)=NC(C)(C)C1,-69.4
15,CC(/C=C/c1ccccc1)=N/NC(=O)c1cnccn1,2.83
16,O=C(CSc1nnc(-c2ccco2)o1)NC(=O)Cc1ccccc1,-5.31
17,C/C(=N\NC(=O)c1cccc(Br)c1)c1cccc(NC(=O)c2ccc(C)o2)c1,-6.46
18,Cc1cc2c(C)nc(Cc3ccccc3)nc2o1,14.7
19,Cn1c(SCC2CCCO2)nnc1-c1cccc([N+](=O)[O-])c1 (stereo not drawn),8.76
20,CCCCn1c(O)c(C(CC)=NCc2ccco2)c(=O)[nH]c1=O,-35.4
21,O=C(OCCCc1cc2ccccc2c(=O)o1)c1ccc(F)cc1,-37.9
